# Test results as given in PubChem BioAssay AID720706 (Broad Institute, 2013).
# In all, about 350,000 compounds went through this assay and about 5,500 (1.6%) were called active.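 Rule for the calls: active = significant combined selectivity score with lowered wild-type GFP, culture density cut under 30%, mutant RFP and density less affected; inactive = any of these conditions unmet.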 The sample as a whole holds a higher share of actives than the screen did.
# Assay: GFP drop in mixed WT/humanized-ribosome E. coli culture – GFP/RFP fluorescence, OD600, single point, bacterial rRNA inhibitor project, primary screen (AID 720706)
# Settings: E. coli WT GFP vs humanized-ribosome RFP mutants, 24 h; GFP signal change (wild-type ribosome): stronger effect = lower value, DMSO median 0, no signal -100; OD600 change: measured here: OD600 growth, DMSO median 0, no signal -100; RFP signal change: measured here: RFP humanized mutant strains, DMSO median 0, no signal -100, concentration not given here
Structure (SMILES),GFP signal change (wild-type ribosome),OD600 change,RFP signal change
CCc1cc(C(=O)OC)c(NC(=O)CC2Sc3ccc(C(F)(F)F)cc3NC2=O)s1 (stereo not given),0.188% (inactive),4.88%,-2.55%
CCOC(=O)C(=Cc1ccccc1OC)C(=O)OCC,-1.94% (inactive),-6.41%,-3.6%
CCC(=O)N1CCC2(CC1)CN(Cc1ccc(Cl)cc1)[C@@H](CO)c1[nH]c3cc(OC)ccc3c12,0.255% (inactive),-3.27%,4.57%
O=C(CSc1nnc(-c2ccco2)n1Cc1ccccc1)NC(=O)NCc1ccco1,-20.4% (active),-7.72%,1.04%
CCNC(=O)[C@H]1[C@H](CO)[C@H]2Cn3c(cccc3=O)[C@H]2N1C(=O)C1CCCC1,4.25% (inactive),-2.66%,-1.17%
COc1cccc(OC)c1C(=O)NC(=S)NCc1ccco1,10.3% (inactive),5.07%,-0.715%
CC(=O)N(C)C[C@@H]1Oc2ccc(N)cc2CC(=O)N(C)C[C@H]1C,1.8% (inactive),0.888%,-1%
C=C1CCC(N(O)c2cc(C)on2)C(=C)CCC2C1CC2(C)C (stereo not given),-20.5% (active),-3.66%,1.7%
CC(C)(C)c1ccc(CCC2OCC(CN3CCOCC3)O2)cc1 (stereo not given),-33.2% (active),-11.3%,-5.34%
CC(C)NC(=O)N(C)C[C@H]1Oc2ncc(C#CC3(O)CCCC3)cc2C(=O)N([C@H](C)CO)C[C@@H]1C,2.98% (inactive),9.89%,0.31%
COc1ccc(-c2csc(Nc3cccc(C)n3)n2)cc1OC,-3.87% (inactive),-21.5%,23%
COc1ccc(C2=NN(C(=O)c3cccnc3)C(c3ccccc3)C2)cc1 (stereo not given),-23.4% (active),3.3%,3.54%
C[C@@H]1CN([C@@H](C)CO)C(=O)c2cc(-c3ccc(F)cc3)cnc2O[C@H]1CN(C)C(=O)c1ccncc1,5.96% (inactive),18.3%,-6.6%
C/C=C/c1ccc([C@@H]2[C@@H](CO)N3C(=O)CN(C(=O)Nc4cccc(OC)c4)C[C@@H]23)cc1,-1.73% (inactive),-7.8%,3.44%
CC(=O)N1N=C(c2ccccc2)OC1c1cccnc1 (stereo not given),9.41% (inactive),-5.18%,-3.3%
COCCCNC(=O)/C=C/c1ccc(OCc2c(F)cccc2Cl)cc1,-4.38% (inactive),-2.58%,-3.12%
CC[C@H](NC(=O)[C@H](Cc1ccccc1)NC(=O)[C@H]1O[C@@H](n2cnc3c(=O)[nH]c(N)nc32)[C@H](O)[C@@H]1O)c1ccccc1,13.7% (inactive),14.1%,2.61%
O=[N+]([O-])c1cccc(/C([O-])=C(/C(=S)Nc2ccccc2F)[n+]2ccccc2)c1,4.97% (inactive),13.1%,6.65%
CCNC(=O)Nc1ccc2c(c1)C(=O)N(C)[C@@H]1CC[C@@H](CC(=O)NCCOC)O[C@@H]1CO2,4.01% (inactive),1.31%,-0.262%
Cc1ccc(-c2ccc([C@H]3[C@H]4CN(S(=O)(=O)c5cccc(F)c5)CC(=O)N4[C@H]3CO)cc2)cc1,1.77% (inactive),8.11%,-0.692%
Cc1ccc(S(=O)(=O)N(C)C[C@@H]2Oc3ccc(NS(=O)(=O)c4cccs4)cc3C(=O)N([C@@H](C)CO)C[C@H]2C)cc1,-5.79% (inactive),-10.9%,1.46%
COc1ccc(CC2(CO)CCN(Cc3cnn(C)c3)CC2)cc1,25.9% (inactive),13%,1.82%
CC(C)NC(=O)N1CCCCN2[C@@H](CO)[C@@H](c3ccc(C#C[C@@H](C)O)cc3)[C@@H]2C1,5.76% (inactive),13.1%,-1.96%
CCOc1ccc(C2C3=C(CCCC3=O)N(CC(=O)O)C3=C2C(=O)CCC3)cc1,17.4% (inactive),6.44%,-0.227%

Structure (SMILES),GFP signal change (wild-type ribosome),OD600 change,RFP signal change
COc1ccc2c3c(n(C)c2c1)[C@H](CO)N(CC1CCCCC1)CC31CCN(Cc2nccs2)CC1,5.15% (inactive),-34.3%,21.2%
CCN1C(=O)/C(=C2\SC(N3CCCCC3)=NC2=O)c2ccccc21,-24% (active),0.66%,-4.52%
O=C(c1cnccn1)N1CC(=O)N2[C@H](C1)[C@@H](c1ccc(C3=CCCCC3)cc1)[C@@H]2CO,3.19% (inactive),-21.9%,1.94%
CS(=O)(=O)N1CC2(C1)[C@H](c1ccccc1)[C@@H](CO)N2C(=O)c1ccccc1,-2.24% (inactive),8.82%,-1.96%
CSCC[C@H](NC(=O)N1CCn2c1nc1ccccc12)C(=O)NCc1ccc2c(c1)OCO2,-1.83% (inactive),-3.03%,3.82%
CCc1ccc(C2=CC(=O)CC(C)(C)C2=O)cc1,9.3% (inactive),6.63%,1.11%
O=C(c1ccccn1)N1CC(=O)N2[C@H](CO)[C@H](c3ccc(C#CCc4ccccc4)cc3)[C@H]2C1,1.93% (inactive),-4.41%,-3.49%
CNC[C@H]1OCCCC[C@@H](C)Oc2ccc(NS(=O)(=O)c3ccc(F)cc3)cc2C(=O)N([C@H](C)CO)C[C@H]1C,2.84% (inactive),7.37%,-0.102%
COc1ccc(/C=C/C(=O)Nc2cccnc2)cc1OC,-20.8% (active),-6.64%,-4.77%
O=C(c1cccc(F)c1)N1CCN(c2ccc([N+](=O)[O-])c3cccnc23)CC1,-17.8% (active),-11%,4.41%
Cc1ccc(NC(=O)c2sc3nc(N)c(C#N)cc3c2N)cc1,1.14% (inactive),1.53%,1.97%
CCN(CC)S(=O)(=O)c1ccc(N2CCOCC2)c(NC(=O)c2ccc(=O)n(C)n2)c1,18.6% (inactive),11.8%,-3.6%
COc1ccccc1CNC(=O)C[C@@H]1C[C@H]2c3cc(NC(=O)CN(C)C)ccc3O[C@H]2[C@@H](CO)O1,0.305% (inactive),-4.08%,-3.75%
CCCC#Cc1ccc([C@H]2[C@H]3CN(C(=O)Nc4cc(F)ccc4F)CC(=O)N3[C@H]2CO)cc1,-18.4% (inactive),-50.2%,11.1%
COc1ccc(S(=O)(=O)N[C@@H]2CC[C@@H](CC(=O)N3CCC(Cc4ccccc4)CC3)O[C@@H]2CO)cc1,8.03% (inactive),-22.7%,10.2%
C=CCn1c(-c2ccccc2OCC)n[nH]c1=S,3.63% (inactive),4.05%,2.66%
C[C@H]1CN([C@@H](C)CO)C(=O)Cc2cc(NC(=O)Cc3ccccc3)ccc2O[C@H]1CN(C)S(=O)(=O)c1ccc(Cl)cc1,6.12% (inactive),0.505%,-2.09%
Cc1cccc(Nc2nc(-c3ccccc3)cs2)n1,-36.3% (active),-28.1%,-6.26%
COc1ccc(OC)c(CN2CCN(C(=O)CNC(=O)c3cc(C)cc(C)c3)CC2)c1,4.96% (inactive),-6.51%,0.577%
COc1ccc(C)cc1N(CC(=O)NC(C)c1ccccc1)S(C)(=O)=O (stereo not given),7.63% (inactive),6.56%,4.34%
Cc1ccc(C(=O)NN(CCC#N)C2=NS(=O)(=O)c3ccccc32)cc1,11% (inactive),11%,1.04%
O=C(CN1CCCCC1)NC(=O)Nc1ccccc1F,20.5% (inactive),19.5%,2.38%
O=C(C[n+]1cc(-c2ccc(Cl)c(Cl)c2)n2c1CCC2)c1cccs1,-50.7% (active),-21.5%,-14.4%
CCOc1ccc2nc(N(CCN(C)C)C(=O)c3ccc4ccccc4c3)sc2c1,-29.3% (active),-1.85%,4.17%

Structure (SMILES),GFP signal change (wild-type ribosome),OD600 change,RFP signal change
C[C@@H]1CN(C)C(=O)c2cccc(N(C)C)c2O[C@H]1CN(C)S(C)(=O)=O,0.02% (inactive),-2.43%,-4.17%
CSc1nnc(NC(=O)c2nc(S(=O)(=O)Cc3ccc(C)cc3)ncc2Cl)s1,2.78% (inactive),-0.98%,0.486%
Cc1cc(C)c2cc(CN(Cc3cccs3)Cc3nnnn3CC3CCCO3)c(=O)[nH]c2c1 (stereo not given),-37.2% (active),-22.2%,-2.73%
C[C@H](CO)N1C[C@H](C)[C@H](CN(C)Cc2ccncc2)Oc2ccc(NC(=O)Nc3ccc(F)cc3)cc2C1=O,0.717% (inactive),-2.2%,-2.45%
CO[C@@H](CN(C)S(=O)(=O)c1ccc(F)cc1)[C@H](C)CN(C(=O)Nc1ccccc1F)[C@@H](C)CO,-3.35% (inactive),0.819%,-3.65%
C[C@@H]1CN([C@H](C)CO)C(=O)c2cc(C#CC3CC3)cnc2O[C@H]1CN(C)C(=O)CC1CC1,0.803% (inactive),4.53%,-4.43%
COc1ccc(C(C)(O)c2nc(-c3ccc(C)c(C)c3)cs2)cc1 (stereo not given),-26.3% (inactive),-43.5%,0.438%
CCCCn1c(-c2cccc(C)c2)nc2cc3[nH]c(=O)c(C(C)C)nc3cc21,-29.5% (inactive),-62%,13.5%
C[C@@H]1CN([C@@H](C)CO)C(=O)c2cc(NS(=O)(=O)c3cn(C)cn3)ccc2O[C@@H]1CN(C)Cc1ccc(C(=O)Nc2ccccc2N)cc1,5.78% (inactive),6.33%,3.25%
CCc1nc2ccccc2c(C(=O)OC2CCCCC2=O)c1C (stereo not given),-34.4% (active),-20.5%,3.94%
O=C(N/N=C/c1cccc(O)c1)c1cc2c(ccc3ccccc32)o1,-16.9% (inactive),-25.4%,6.33%
Cc1nc2ccccc2nc1N/N=C/c1ccc(O)cc1O,-17.1% (active),-1%,6.07%
Cn1c(CCN2CCN(c3ccccn3)CC2)nc2cc(NS(=O)(=O)c3ccc(F)cc3)ccc21,-28.9% (active),-17%,3.47%
COc1ccc(/C=N/N(C)C2=NS(=O)(=O)c3ccccc32)cc1OC,14.8% (inactive),9.54%,-0.4%
COCCNc1nc(NCc2ccc(NC(C)=O)cc2)c2sccc2n1,31.4% (inactive),15.7%,6.28%
C[C@H]1CN([C@@H](C)CO)C(=O)c2cc(-c3ccncc3)cnc2O[C@@H]1CN(C)C(=O)C1CCCCC1,0.821% (inactive),4.66%,-3.44%
Cc1onc(-c2c(Cl)cccc2Cl)c1C(=O)NNC(=O)c1c(-c2c(Cl)cccc2Cl)noc1C,-35.2% (active),-26.9%,1.07%
O=C(Cc1cccc2ccccc12)NNC(=O)Nc1ccc(Cl)cc1,-29.7% (active),-2%,-3.61%
C[C@@H]1CN([C@@H](C)CO)C(=O)c2cc(NC(=O)Nc3ccc(C(F)(F)F)cc3)ccc2O[C@@H]1CN(C)Cc1ccncc1,8.75% (inactive),-38.7%,31.2%
CCCC#Cc1cnc2c(c1)C(=O)N([C@H](C)CO)C[C@@H](C)[C@@H](CN(C)C(=O)Nc1ccccc1OC)O2,4.88% (inactive),7.2%,-1.58%
COCCNC(=O)C[C@@H]1C[C@@H]2c3cc(NS(=O)(=O)c4ccccc4)ccc3O[C@@H]2[C@H](CO)O1,1.27% (inactive),4%,-0.545%
Cc1ccc(S(=O)(=O)N(C)C[C@@H]2Oc3ccc(NC(=O)Cn4cnnn4)cc3CC(=O)N([C@H](C)CO)C[C@H]2C)cc1,-0.977% (inactive),0.458%,-4.09%
